# Test results from PubChem BioAssay AID624297 (National Center for Advancing Translational Sciences (NCATS), 2012).
# Screen size: about 340,000 compounds; about 6,200 (1.8%) were called active. About 10% were inconclusive and are not listed. The sample holds actives, similar compounds and a random draw of the others, so the mix is not that of the screen. A number with no mark means an inactive call. Calls follow the shape of the dose curve; as a rule, active = well fitted activation curve with a large enough effect; inconclusive = small, poorly fitted or top-dose-only effect; inactive = no such curve, though single readings can be large or run the other way.
# Assay: A quantitative high throughput screen for small molecules that induce DNA re-replication in SW480 colon adenocarcinoma cells. Also: nearly all actives have a fitted effect of over 55% in size. As to re-replication activation: % of control where 0% means no effect.
# Conditions: Hoechst DNA content imaging, 48 h; series mostly up to 46.1 µM; re-replication activation: at the top concentration
# Outline: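 DNA re-replication was detected as more nuclei of elevated Hoechst intensity after 48 hr exposure to compound (23 nL pinned per well of 250 cells).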
# Potency is read from the fitted curve at half-maximal effect.
SMILES,re-replication activation [%],Potency
CC(C)(C)c1nnc2sc(SCC(O)=C(C#N)c3nc4ccccc4[nH]3)nn2c1=O,-1.77,
CCO[C@@H]1OC(C(N)=O)=C[C@H](c2ccc(Br)cc2)[C@H]1CCCO,1.27,
COc1cc(C(=O)NC2CCN(Cc3ccccc3)CC2)cc(Cl)c1OC(C)C,,18.4 µM (active)
COc1ccc(/C=C2\N=C3CCCN3C2=O)cc1,-18.8,
CCOC(=O)c1sc(NC(=O)COc2ncnc3ccccc23)c(C(=O)OCC)c1C,6.73,
CCOC(=O)[C@H]1[C@H]2COc3cc(OC)ccc3[C@@H]2N2C(=O)CN(Cc3ccc(Cl)cc3)C(=O)[C@@]12C,-16.4,
CCc1cc2c(=O)n(-c3ccccc3)c(SCC(=O)O)nc2s1,,18.4 µM (active)
COc1ccccc1-c1nc(SC)n[nH]1,3.14,
N#Cc1c(C(F)(F)F)cc(-c2ccc(Cl)cc2)nc1SCC(=O)O,-7.01,
COC(=O)[C@]1(CC(C)C)N[C@H](c2ccc(SC3CCCCC3)cc2)[C@@H]2C(=O)N(C)C(=O)[C@@H]21,-11.8,
COc1ccc(CNC(=O)C2CC(c3ccc(C(F)(F)F)cc3)=NO2)cc1 (configuration not stated),-4.92,
Cc1ccc(SC(CC(=O)c2ccc(C(C)(C)C)cc2)C(=O)O)cc1 (configuration not stated),,20.6 µM (active)
CCCCNS(=O)(=O)CCNCc1ccccc1OC,-1.68,
COc1cccc(C(=O)NC(=O)Nc2nc(C)cc(C(F)(F)F)n2)c1,22.9,
O=C(CN1C(=O)NC(Cc2c[nH]c3ccccc23)C1=O)Nc1ccccc1C(F)(F)F (configuration not stated),-21.5,
Cc1[nH]c2ccc(C(=O)N3CCN(C)CC3)cc2c1C,-8.89,
Cc1ccc(-n2c(O)c(C=Nc3ccc(S(=O)(=O)Nc4ncccn4)cc3)c3ccccc3c2=O)cc1C,-2.11,
Cc1ccc(NC(=O)c2c(NC(=O)CCC(=O)O)sc3c2CCCCC3)cc1,-11.6,
CCOC(=O)C1=C(c2ccccc2)NC(=S)NC1c1ccc(Cl)cc1 (configuration not stated),-90.1,
COc1cccc(NC(=O)COc2cccnc2[N+](=O)[O-])c1,3.79,
CCCn1nc(NC(=O)C(C)C)c2cc3cc(OC)ccc3nc21,,9.2 µM (active)
CN1C(=O)c2ccc(NC(=O)c3c(F)c(F)c(F)c(F)c3F)cc2C1=O,-4.95,
CCOc1ccc(NC(=O)Nc2cc(C)ccc2OC)cc1,1.93,
O=C1C(=O)N(c2ccccc2)C(c2ccccc2)C1c1ccccc1 (configuration not stated),0.98,

SMILES,re-replication activation [%],Potency
Cc1c(CC(=O)NCCCCCC(=O)O)c(=O)oc2cc3occ(-c4ccccc4)c3cc12,-3.23,
CCOc1ccc2nc(NCCNS(=O)(=O)c3ccccc3)c(C#N)cc2c1,,18.4 µM (active)
S=c1[nH]c(-c2cccs2)cn1-c1ccccc1,-22.2,
CCN1CCN(c2cc3nc(C)n(Cc4ccccc4)c(=O)c3cc2NC(=O)c2ccccc2F)CC1,,8.2 µM (active)
O=C1c2ccccc2[C@@H]2C[C@@H](O)[C@H](Nc3ccccc3Cl)CCN12,7.29,
CC12CCCCC1=CC(=O)CC2 (configuration not stated),0.335,
COc1ccc(C2CC(c3cccs3)=NN2C(=O)CCC(=O)O)cc1OC (configuration not stated),8.15,
O=C(Nc1cccc(S(=O)(=O)N2CCOCC2)c1)C12CC3CC(CC(C3)C1)C2,-3.63,
O=C(OCC(=O)N1CCN(c2ccccc2)CC1)c1ccc([N+](=O)[O-])s1,11.2,
COc1ccc(OC)c2c(N)c(C#N)c(C(F)(F)C(F)(F)F)nc12,-1.2,
O=C(NNc1nc(N2CCCC2)nc(N2CCCC2)n1)c1ccccc1,-0.98,
COc1ccc(/C=C2\CCc3ccccc3C2=O)c(OC)c1OC,3.39,
O=C(COC(=O)c1ccc(Br)o1)NC12CC3CC(CC(C3)C1)C2,-5.15,
Cc1cccn2c(=O)c3cc(C(=O)NCCN4CCOCC4)c(=N)n(Cc4cccnc4)c3nc12,,4.11 µM (active)
Oc1ccc(Br)cc1C=Nc1ccc2[nH]ncc2c1,-0.677,
O=C(N/N=C/c1c[nH]c2ccccc12)c1ccccc1O,-1.5,
NS(=O)(=O)c1ccc(NC(=O)COC(=O)c2cc3ccccc3oc2=O)cc1,1.13,
COCCN(C(=O)CSCc1ccc(C)cc1)c1c(N)n(CC(C)C)c(=O)[nH]c1=O,-13.4,
CC(NC(=O)c1ccccc1F)c1cccc2ccccc12 (configuration not stated),-6.5,
COc1ccc(C(=O)c2c3ccc([N+](=O)[O-])cc3[n+]([O-])n2CCCN)cc1,,18.4 µM (active)
Cc1cc(NC(=O)c2cc3ccccc3o2)no1,-4.96,
Cc1cc(C)nc(SCC(=O)N(C)C)n1,-6.02,
FC(F)(F)c1ccc(-c2cccc3c2C2CC3CCN2Cc2ccccc2)cc1 (configuration not stated),-0.788,
